From PubChem BioAssay (NCATS)
Unmarked numbers belong to inactive results. Records with an inconclusive call do not appear. Activity calls are given as the source filed them. Unless noted, calls come from the whole dose curve; as a rule, active = well fitted curve in the direction sought with a large enough effect; inconclusive = small, poorly fitted or top-dose-only effect, or another doubt; inactive = no such curve, though single readings can be large; an effect the other way counts as inactive or inconclusive.

System: not listed separately
Experiment: Confirmation and Secondary Assay for Modulators of Hemoglobin Beta Chain Splicing at IVS2 654 locus (AID 910);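 note: per-well total GFP intensity by laser scanning cytometry after 2-day treatment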;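 note: potency is the fitted concentration of half-maximal effect; potency of activators that raise GFP signal by restoring correct splicing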; for activation (splicing correction): % of control where 0% means no effect
Details: HeLa EGFP-654 splicing reporter, GFP fluorescence, 48 h; series mostly up to 46.1 µM; activation (splicing correction): at the top concentration
In short: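 HeLa cells stably carrying EGFP interrupted by mutant beta-globin IVS2-654 intron (CMV-driven) were treated with compound for 2 days at 37C; corrected splicing was scored as total peak GFP intensity per well (488 nm excitation, 500-520 nm emission).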

Row | Structure (SMILES) | activation (splicing correction) | Potency
1 | CC1=C(/C=C/C(C)=C/C=C/C(C)=C\C(=O)O)C(C)(C)CCC1 | -2.97% | –
2 | NC(N)=NC(N)=Nc1ccccc1 | -0.186% [at 38.3 µM] | –
3 | C=C(C)C1CC=C(C(=O)O)CC1 (stereo unspecified) | 1.18% | –
4 | O=C(O)c1ccccc1Nc1ccccc1 | 9.04% | –
5 | CC(C)NC[C@H](O)COc1ccc(CC(N)=O)cc1 | 7.48% | –
6 | c1ccc(C2CN3CCSC3=N2)cc1 (stereo unspecified) | 8.07% | –
7 | CN(C)CCC(c1ccc(Br)cc1)c1ccccn1 (stereo unspecified) | 7.12% | –
8 | NCCCCN | -0.174% [at 38.3 µM] | –
9 | O=C1OC(=O)C2C3CCC(O3)C12 (stereo unspecified) | 2.3% [at 38.3 µM] | –
10 | O=[N+]([O-])c1cccc2c(Br)[nH]nc12 | 1.31% | –
11 | O=C(O)/C=C/c1ccc(O)c(O)c1 | 1.38% [at 38.3 µM] | –
12 | Cn1c(=O)c2[nH]c(C3CCCC3)nc2n(C)c1=O | 5.12% | –
13 | N=C(N)SCCN | 1.05% | –
14 | NCCCCN=C(N)N | 1.22% | –
15 | CC(C)Cn1c(=O)n(C)c(=O)c2[nH]cnc21 | – | inactive
16 | NC(=O)CC[C@H](N)C(=O)O | -0.177% [at 38.3 µM] | –
17 | CN1C2CCC1CC(OC(c1ccccc1)c1ccccc1)C2 (stereo unspecified) | 0.315% | –
18 | O=C(O)c1cc2cc(F)ccc2[nH]1 | 0.767% [at 38.3 µM] | –
19 | NC1CONC1=O (stereo unspecified) | 6.29% | –
20 | OC[C@H]1O[C@@H](n2cnc3cncnc32)[C@H](O)[C@@H]1O | – | 1260 nM (active)

System: not listed separately
Experiment: qHTS Assay for Identification of Small Molecule Agonists for Hypoxia Response Element Signaling Pathway (AID 914; active = well fitted activation curve with a large enough effect in the signal ratio, with a control signal flat, not every such curve was filed as active; the % refers to the signal ratio; note: potency is the fitted concentration of half-maximal effect; for activation: % of control where 0% means no effect)
Details: ME-180 (cervical carcinoma) HRE-bla reporter, beta-lactamase ratio, CoCl2, 17 h; activation: active compounds read high
In short: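 Positive modulation of EC50 CoCl2-induced hypoxia response element signaling is measured in ME-180 cells with a beta-lactamase reporter. Compounds are titrated, incubation runs 17 hours, and %Activity derives from the blue/green ratio.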

Row | Structure (SMILES) | activation | Potency
21 | Nc1ccc(N2C(=O)c3ccccc3C2=O)c(Cl)c1 | -21.1% | –
22 | CC(C)(CO)Cc1cc(C(C)(C)C)c(O)c(C(C)(C)C)c1 | – | 12600 nM (active)
23 | CCCn1c(=O)c2c(ncn2C)n(CCC)c1=O | 3.52% | –
24 | Cn1c(=O)c2[nH]c(C3CCCC3)nc2n(C)c1=O | -4.29% | –
25 | CCCCCCC/C=C\CCCCCCCCC(=O)O | -14% | –
26 | Cn1cc(C(=O)OCC2CCN(CCNS(C)(=O)=O)CC2)c2ccccc21 | 26.2% | –

System: not listed separately
Experiment: qHTS Assay for Identification of Small Molecule Agonists for Thrombopoietin (TPO) Signaling Pathway (AID 917); note: % is set by controls: 0 for no effect and ±100 for the full control effect
Details: TPO signaling pathway reporter cells, agonist qHTS, stimulated with TPO at its EC50; series mostly up to 38.5 µM; activity, positive = activation: at the top concentration
In short: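 Reporter: GpIIb promoter–luciferase in murine Ba/F3 expressing human TPO receptor. Pre-starved of IL-3 overnight; compounds with 26 pM TPO, 24 hrs, 37 C/5% CO2; luminescence read.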

Row | Structure (SMILES) | activity, positive = activation | Potency
27 | NC(N)=[N+]1CCc2ccccc2C1 | -27.9% | –
28 | COc1cc(/C=C(\C#N)C(=O)c2ccc(O)c(O)c2)cc(I)c1O | -15.2% | –
29 | NC(N)=NC(N)=Nc1ccccc1 | -23% | –
30 | Nc1ccc(N2C(=O)c3ccccc3C2=O)c(Cl)c1 | -0.869% | –
31 | CC(C)NC[C@H](O)COc1ccc(CC(N)=O)cc1 | – | inactive
32 | NCCCCN | -13.3% | –
33 | CC(C)(CO)Cc1cc(C(C)(C)C)c(O)c(C(C)(C)C)c1 | -20.6% | –
34 | COc1ccc2c(c1)c(CC(=O)O)c(C)n2C(=O)c1ccccc1 | 2.83% | –
35 | O=C(O)/C=C/c1ccc(O)c(O)c1 | -27.4% | –
36 | Cn1c(=O)c2[nH]c(C3CCCC3)nc2n(C)c1=O | 6.19% | –
37 | O=c1cc(-c2ccccc2)[nH]c2nc(Cl)ccc12 | -21.1% | –
38 | NCCCCN=C(N)N | -3.69% | –
39 | COc1ccc2c(c1)c(CC(=O)O)c(C)n2Cc1ccc(Cl)cc1 | -26% | –
40 | O=C(OCCN1CCOCC1)C1(c2ccccc2)CCCCC1 | -27.5% | –
41 | CC(C)Cn1c(=O)n(C)c(=O)c2[nH]cnc21 | -1.24% | –
42 | N[C@@H](Cc1ccc(O)c(I)c1)C(=O)O | -23.7% | –
43 | O=C(O)c1cc2cc(F)ccc2[nH]1 | -1.62% | –
44 | Cn1cc(C(=O)OCC2CCN(CCNS(C)(=O)=O)CC2)c2ccccc21 | -6.87% | –
45 | Cn1ccnc1 | -2.69% | –

System: not listed separately
Experiment: Confirmation and Secondary Assay for Modulators of Hemoglobin Beta Chain Splicing at IVS2 705 locus (AID 930);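 note: HeLa cells stably expressing the EGFP-705 splicing reporter; GFP fluorescence per well restored by corrected splicing of the IVS2-705 intron in EGFP; % of control where 0% means no effect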
Details: HeLa EGFP-705 splicing reporter, GFP fluorescence, 48 h; series mostly up to 46.1 µM; activation: at the top concentration
In short: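 First, HeLa EGFP-705 cells are seeded at 500/well in Optimem with 2% FCS and left overnight. Next, compound or DMSO is added for 2 days. Finally wells are laser-scanned and total peak GFP intensity scored.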

Row | Structure (SMILES) | activation | outcome
46 | CC1=C(/C=C/C(C)=C/C=C/C(C)=C\C(=O)O)C(C)(C)CCC1 | 2.47% | –
47 | NC(N)=NC(N)=Nc1ccccc1 | 2.87% [at 38.3 µM] | –
48 | C=C(C)C1CC=C(C(=O)O)CC1 (stereo unspecified) | 1.58% | –
49 | O=C(O)c1ccccc1Nc1ccccc1 | 2.88% | –
50 | CC(C)NC[C@H](O)COc1ccc(CC(N)=O)cc1 | 1.76% | –
51 | c1ccc(C2CN3CCSC3=N2)cc1 (stereo unspecified) | 1.41% | –
52 | CN(C)CCC(c1ccc(Br)cc1)c1ccccn1 (stereo unspecified) | 1.96% | –
53 | NCCCCN | -0.357% [at 38.3 µM] | –
54 | O=C1OC(=O)C2C3CCC(O3)C12 (stereo unspecified) | 0.751% [at 38.3 µM] | –
55 | O=[N+]([O-])c1cccc2c(Br)[nH]nc12 | 1% | –
56 | O=C(O)/C=C/c1ccc(O)c(O)c1 | 1.12% [at 38.3 µM] | –
57 | Cn1c(=O)c2[nH]c(C3CCCC3)nc2n(C)c1=O | 3.09% | –
58 | N=C(N)SCCN | -0.403% | –
59 | NCCCCN=C(N)N | -0.65% | –
60 | CC(C)Cn1c(=O)n(C)c(=O)c2[nH]cnc21 | – | inactive
61 | NC(=O)CC[C@H](N)C(=O)O | -0.835% [at 38.3 µM] | –
62 | CN1C2CCC1CC(OC(c1ccccc1)c1ccccc1)C2 (stereo unspecified) | -0.0551% | –
63 | O=C(O)c1cc2cc(F)ccc2[nH]1 | 1.17% [at 38.3 µM] | –
64 | NC1CONC1=O (stereo unspecified) | -0.15% | –
65 | OC[C@H]1O[C@@H](n2cnc3cncnc32)[C@H](O)[C@@H]1O | 0.645% [at 38.3 µM] | –

Target: Muscarinic acetylcholine receptor M1 (Rattus norvegicus) (UniProt P08482)
Sequence (P08482 whole entry, looked up): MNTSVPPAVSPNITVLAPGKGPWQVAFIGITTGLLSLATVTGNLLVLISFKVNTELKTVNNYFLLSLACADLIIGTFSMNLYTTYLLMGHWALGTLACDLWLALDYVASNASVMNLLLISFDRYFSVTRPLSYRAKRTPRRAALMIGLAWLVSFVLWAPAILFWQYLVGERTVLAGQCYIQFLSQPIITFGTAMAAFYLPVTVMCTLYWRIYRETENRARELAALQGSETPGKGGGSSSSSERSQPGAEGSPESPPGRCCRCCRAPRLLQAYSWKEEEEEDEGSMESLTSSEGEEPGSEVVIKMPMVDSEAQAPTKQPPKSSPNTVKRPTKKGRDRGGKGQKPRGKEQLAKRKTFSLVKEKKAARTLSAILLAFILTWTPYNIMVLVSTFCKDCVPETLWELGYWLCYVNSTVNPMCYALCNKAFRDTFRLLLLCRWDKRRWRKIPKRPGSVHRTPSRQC
Experiment: qHTS Assay for Antagonists of Acetylcholine Muscarinic M1 Receptor: Kinetic Measurement of Intracellular Calcium Response (AID 943); note: nearly all actives have a fitted effect of over 75% in size; note: potency is the fitted concentration of half-maximal effect;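 for activity change, negative = inhibition: Fluo-4 calcium signal as peak divided by basal fluorescence over 4 min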
Details: M1-expressing cells, kinetic intracellular calcium fluorescence; series mostly up to 35.3 µM; activity change, negative = inhibition: at the top concentration
In short: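 Intracellular calcium flux, recorded with Fluo-4 in a kinetic plate reader, served as signal; the response to carbachol at EC80 (100 nM final) was taken as maximal over minimal fluorescence after a 10 min compound pre-incubation in rat M1-CHO cells.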

Row | Structure (SMILES) | activity change, negative = inhibition | Potency
66 | NC(N)=[N+]1CCc2ccccc2C1 | 16.1% | –
67 | COc1cc(/C=C(\C#N)C(=O)c2ccc(O)c(O)c2)cc(I)c1O | 345% | –
68 | NC(N)=NC(N)=Nc1ccccc1 | -43.7% | –
69 | O=C(O)c1ccccc1Nc1ccccc1 | -10.8% | –
70 | NCCCCN | -28.5% | –
71 | COc1ccc2c(c1)c(CC(=O)O)c(C)n2C(=O)c1ccccc1 | -30.5% | –
72 | CCCn1c(=O)c2c(ncn2C)n(CCC)c1=O | -37.7% | –
73 | Cn1c(=O)c2[nH]c(C3CCCC3)nc2n(C)c1=O | 68.9% | –
74 | O=c1cc(-c2ccccc2)[nH]c2nc(Cl)ccc12 | -43% | –
75 | NCCCCN=C(N)N | -26.2% | –
76 | COc1ccc2c(c1)c(CC(=O)O)c(C)n2Cc1ccc(Cl)cc1 | 13.4% | –
77 | O=C(OCCN1CCOCC1)C1(c2ccccc2)CCCCC1 | – | 2000 nM (active)
78 | CC(C)Cn1c(=O)n(C)c(=O)c2[nH]cnc21 | -3.41% | –
79 | N[C@@H](Cc1ccc(O)c(I)c1)C(=O)O | -26.3% | –
80 | O=C(O)c1cc2cc(F)ccc2[nH]1 | -32.4% | –
81 | Cn1ccnc1 | -19.3% | –
